Out of some 420,000 compounds screened, about 64,000 (15%) were called active. Roughly 27% stayed inconclusive and do not appear here. Calls come from the whole dose curve; as a rule, active = well fitted inhibition curve with a large enough effect; inconclusive = small, poorly fitted or top-dose-only effect; inactive = flat fitted curve, though single readings scatter. The list is a sample of the results.
Test: qHTS for Inhibitors of human tyrosyl-DNA phosphodiesterase 1 (TDP1): qHTS in cells in absence of CPT; note: nearly all actives have a fitted effect of over 55% in size
Conditions: DT40 Tdp1-/- hTDP1 cells, no CPT, ATP luminescence, 48 h; activity change, negative = growth inhibition: at 46.2 µM (top of the series)
How it was run: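 Cells were dispensed at 400 per well, compounds added by pin tool, plates incubated ≥48 hr at 37 °C, then CellTiter-Glo added for 30 min at room temperature before luminescence reading. Line: DT40 Tdp1-/- complemented with hTDP1; camptothecin omitted.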
% is set by controls: 0 for no effect and ±100 for the full control effect; potency is the fitted concentration of half-maximal effect.

| SMILES | activity change, negative = growth inhibition | Potency |
| --- | --- | --- |
| Cc1cc(C)n(C(=O)CCNC(=O)c2ccccc2Cl)n1 | -11.5% (inactive) | – |
| O=C1c2ccccc2C(=O)C1c1ccccc1F | -1.5% (inactive) | – |
| COc1ccc2oc(C)c(NC(C)=O)c2c1 | 1.12% (inactive) | – |
| COc1cc(OC)c(NC(=O)c2nc(-c3ccncc3)no2)cc1Cl | -5.54% (inactive) | – |
| O=C(Cc1ccc(Br)cc1)NCCc1ccccc1 | -19.9% (inactive) | – |
| CC(C)(C)OC(=O)CNC(=O)c1[nH]cnc1C(=O)N[C@@H](CCCCN)C(=O)OC(C)(C)C | -11.3% (inactive) | – |
| Cc1ccc(NC(=O)c2cc([N+](=O)[O-])ccc2Cl)c(O)c1 | -26.4% (inactive) | – |
| CCCC1CCC(=NNC(=S)NCCc2ccccc2)CC1 (centres undefined) | – | 7.31 µM (active) |
| CCn1cc(C(=O)N2CCN(c3cc(Cl)ccc3C)CC2)c(=O)c2cc(S(=O)(=O)N3CCCC3)ccc21 | – | 25.9 µM (active) |
| COc1ccc(Br)cc1CNC(=O)c1cc(=O)[nH]c2ccc(S(=O)(=O)N3CCCC3)cc12 | -7.47% (inactive) | – |
| C=CCn1c(SCc2cc(C(=O)OC)c(C)o2)nnc1-c1ccncc1 | -5.22% (inactive) | – |
| Cc1noc(C)c1S(=O)(=O)N(C)C[C@H]1Oc2ccc(NC(=O)C3CCCCC3)cc2C(=O)N([C@H](C)CO)C[C@@H]1C | -13.7% (inactive) | – |
| COc1ccccc1N1CCN(C(CNC(=O)C(=O)NCc2ccc(C)cc2)c2cccnc2)CC1 (centres undefined) | – | 2.06 µM (active) |
| CCCc1cc(=O)[nH]c(SCC(=O)N2C(C)CCCC2C)n1 (centres undefined) | -4.08% (inactive) | – |
| Cc1cc(NC(=O)CS(=O)(=O)c2cn(C)c3ccccc23)no1 | -17.2% (inactive) | – |
| CCCCc1nn2c(=O)cc(COC(=O)c3ccc(NC(=O)c4ccccc4C)cc3)nc2s1 | – | 14.6 µM (active) |
| Cn1c(SCC(=O)N2CCCC2)nnc1-c1ccc2c(c1)OCO2 | 18.9% (inactive) | – |
| CCN(CC)CCn1cnc2c1c(=O)[nH]c(=O)n2Cc1ccccc1 | -22.4% (inactive) | – |
| CCN(CC)S(=O)(=O)c1ccc2nc(COC(=O)c3n[nH]c4ccccc34)[nH]c2c1 | -17.7% (inactive) | – |
| CNC(=O)CN1C(=O)c2ccccc2S1(=O)=O | -4.63% (inactive) | – |
| COc1ccc(Cl)cc1NS(=O)(=O)c1cccc(C(=O)NCC2CCCO2)c1 (centres undefined) | -28% (inactive) | – |
| Cc1c(C=O)n(C)n(-c2ccccc2)c1=O | -0.628% (inactive) | – |
| C/C(=C(\C#N)C(=O)NCCCN1CCOCC1)N(C)C | -3.07% (inactive) | – |
| Cc1cc(Cl)ccc1C(=O)C1CCCN(C(=O)c2nonc2C)C1 (centres undefined) | -26.4% (inactive) | – |
| Cc1cc(C(=O)N/N=C/c2ccc(O)c([N+](=O)[O-])c2)c(C)n1-c1ccc(F)cc1 | -14.9% (inactive) | – |

| SMILES | activity change, negative = growth inhibition | Potency |
| --- | --- | --- |
| Cc1ccccc1Cn1c(=O)[nH]c2ccccc21 | -22.8% (inactive) | – |
| O=C1[C@H]2[C@@H](c3ccc(Cl)cc3)N3C(=O)N(c4cccc(F)c4)C(=O)[C@@]3(Cc3ccccc3)[C@H]2C(=O)N1C1CCCCC1 | -24% (inactive) | – |
| Cc1[nH]c2ccccc2c1/C=N/NC(=O)CNC(=O)c1ccc2c(c1)OCO2 | -24.4% (inactive) | – |
| CC1(C)OC(=O)C(=CSc2ccc(C(C)(C)C)cc2)C(=O)O1 | -13.5% (inactive) | – |
| O=C(Nc1ccc(C2CC2(Cl)Cl)cc1)c1cccc([N+](=O)[O-])c1 (centres undefined) | – | 18.4 µM (active) |
| O=C(NCc1cccnc1)C12CC3CC(CC(C3)C1)C2 | -20.2% (inactive) | – |
| Cn1c(SCC(=O)Nc2nccs2)nnc1-c1cccnc1 | 8.51% (inactive) | – |
| COc1ccc(Cc2nc(-c3ccccn3)no2)cc1OC | 7.04% (inactive) | – |
| C[C@H](NC(=O)C1CC(=O)N(c2ccc3c(c2)OCCO3)C1)C(=O)N1CCC(C(=O)O)CC1 (some centres undefined) | 17.9% (inactive) | – |
| CNC(=O)CN1C(=O)c2cccnc2Sc2ccccc21 | -14.7% (inactive) | – |
| O=C(NCCN1CCOCC1)c1ccc2c(c1)ncn2C1CCCC1 | 3.13% (inactive) | – |
| O=C(NCCN1CCOC1=O)C1CCC(=O)N(CCc2ccc(Cl)cc2)C1 (centres undefined) | 2.23% (inactive) | – |
| O=C(CCNS(=O)(=O)c1ccc(Br)cc1)NCC1CCCO1 (centres undefined) | -5.69% (inactive) | – |
| CCN(CC)S(=O)(=O)c1ccc(OC)c(NC(=O)CCc2c(C)noc2C)c1 | 12.1% (inactive) | – |
| SCc1nc2ccc(Cl)cc2[nH]1 | – | 3.98 µM (active) |
| CCCn1c(N)c(C(=O)CSc2nnc3n2CCCCC3)c(=O)[nH]c1=O | 6.82% (inactive) | – |
| Cc1ccc(NC(=O)CNCc2ccccn2)cc1S(=O)(=O)N(C)C | -3.4% (inactive) | – |
| Cc1ccccc1OCc1ccc(-c2nc(C#N)c(N3CCCCC3)o2)o1 | – | 23.1 µM (active) |
| N#CC1(Nc2ccc(-c3ccc(Cl)cc3)cc2)CCCC1 | -29.4% (inactive) | – |
| C[C@H](NC(=O)c1nc[nH]c1C(=O)NCC(=O)OC(C)(C)C)c1ccccc1 | -8.32% (inactive) | – |
| COc1ccc(C(=O)N[C@H](C(=O)NCc2ccccc2)C(C)C)cc1 | -23.7% (inactive) | – |
| Cc1cc(-c2ccnc(-n3ncc(C(=O)NCCc4ccncc4)c3C)n2)c(C)s1 | -20.8% (inactive) | – |
| Cc1ccccc1OCC(=O)N(Cc1cccc(F)c1)C1CCS(=O)(=O)C1 (centres undefined) | 2.13% (inactive) | – |
| COC(=O)C(C)n1cnc2c(nnn2-c2ccc(F)cc2)c1=O (centres undefined) | -4.65% (inactive) | – |
| CC1=C(C(=O)N2CCOCC2)CC(CC(=O)NCCCN(C)C)C(=O)N1Cc1ccc(C(C)(C)C)cc1 (centres undefined) | 6.72% (inactive) | – |

| SMILES | activity change, negative = growth inhibition | Potency |
| --- | --- | --- |
| CCc1ccccc1NC(=O)Cn1c(=O)n(-c2cccc(C)c2)c(=O)c2c1c1cc(OC)ccc1n2C | – | 2.06 µM (active) |
| Cc1ccc(/C=N/NC(=O)COc2ccccc2-c2ccccc2)cc1 | – | 0.184 µM (active) |
| Cc1nc2nc(CSc3nc4ccccc4s3)cc(=O)n2[nH]1 | -12% (inactive) | – |
| O=C(Nc1ccc(C(=O)O)cc1)/C(=C\c1ccccc1)NC(=O)c1ccc(Br)cc1 | 2.35% (inactive) | – |
| Cc1ccc(NC(=O)CCN2C(=O)c3ccccc3C2=O)cc1C | 3.57% (inactive) | – |
| COC(=O)c1c(C(=O)OC)c2n(c1C)CCS2 | -16.7% (inactive) | – |
| CN(CCc1ccccn1)C(=O)c1ccc(OC2CCN(Cc3ccccn3)CC2)cc1 | -9.13% (inactive) | – |
| CCOC(=O)C1CCCN(C(=O)c2ccc(C)c(F)c2)CC1 (centres undefined) | -10.2% (inactive) | – |
| CCCCn1c(SCC(=O)N2CCC(C(=O)OCC)CC2)nc2cc(S(N)(=O)=O)ccc21 | -11.5% (inactive) | – |
| O=C(Nc1ccccc1)N1CCC(C(=O)N2CCN(Cc3ccccc3)CC2)CC1 | -18.5% (inactive) | – |
| Cc1cccc(C)c1NC(=O)CN1CCN(c2ccc(F)cc2)CC1 | – | 20.6 µM (active) |
| COc1ccc(-c2cc3ccc(OCc4nn[nH]n4)cc3oc2=O)cc1 | 6.88% (inactive) | – |
| CCOCc1nnc(NC(=O)CCC2CCCCC2)s1 | -26.3% (inactive) | – |
| COc1ccc(-n2nc(C(=O)NCC(=O)N3CCC(C(N)=O)CC3)c3ccccc3c2=O)cc1OC | -4.08% (inactive) | – |
| Cc1cc(=O)oc2cc(OC(C)C(=O)NCCc3ccc(S(N)(=O)=O)cc3)ccc12 (centres undefined) | 15.8% (inactive) | – |
| O=C(Nc1ncc2c(n1)CC(c1ccco1)CC2=O)c1ccc(Cl)cc1 (centres undefined) | -25.7% (inactive) | – |
| Cc1cc2oc(=O)cc(-c3ccccc3)c2c(C)c1-c1ccc(OC(F)(F)F)cc1 | – | 20.6 µM (active) |
| COC(=O)c1c(C(=O)OC)c(-c2cccc(C)c2)n2c1CS(=O)C2 (centres undefined) | -0.626% (inactive) | – |
| O=C(O)c1ccccc1OCc1ccccc1Cl | 0.336% (inactive) | – |
| Cc1cccc(-n2ncc(C(=O)N3CCN(c4ccc(Cl)cc4)CC3)c2C2CCN(C(=O)OC(C)(C)C)CC2)c1 | – | 9.2 µM (active) |
| CCNS(=O)(=O)c1cc(-c2nnc(Nc3cccc(C(F)(F)F)c3)c3ccccc23)ccc1C | – | 5.8 µM (active) |
| CSc1cccc(NC(=S)N(C(C)C)C(C)c2ccccn2)c1 (centres undefined) | – | 8.2 µM (active) |
| Cc1c(NC(=O)Nc2ccccc2Cl)sc(=S)n1C | 9.06% (inactive) | – |
| c1ccc2cc(OCCN3CCCC3)ccc2c1 | -9.25% (inactive) | – |
| Cc1ccc(NC(=O)N2CCC(O)(c3cccnc3)CC2)cc1 | 4.31% (inactive) | – |

| SMILES | activity change, negative = growth inhibition | Potency |
| --- | --- | --- |
| CC(=O)c1nn(-c2ccccc2)c(=Nc2ccccc2)cc1C | -19.2% (inactive) | – |
| O=C(Nc1ccccc1)N(Cc1cccnc1)Cc1ccco1 | -2.21% (inactive) | – |
| CCOC(=O)c1sc(=S)n(-c2cccc(OC)c2)c1N | – | 11.2 µM (active) |
| O=C(Nc1ccn(Cc2ccccc2F)n1)c1ccc(COc2ccc(Cl)cc2Cl)o1 | – | 25.9 µM (active) |
| CCC1CCCCN1C(=O)CSc1nc(C)cc(C)n1 (centres undefined) | 1.91% (inactive) | – |
| Cc1ccc2nc(-c3ccc(Br)cc3)cn2c1 | 2.36% (inactive) | – |
| CC(NC(=O)c1cccc(S(=O)(=O)N2CCc3ccccc3C2)c1)c1ccco1 (centres undefined) | -22.5% (inactive) | – |
| C[C@@H]1CN([C@H](C)CO)C(=O)CCCn2nncc2CO[C@@H]1CN(C)C(=O)OCc1ccccc1 | -13.2% (inactive) | – |
| Cc1ccc(-c2nnc3ccc(SCC(N)=O)nn23)cc1 | -27% (inactive) | – |
| CS(=O)(=O)N(C(=O)NC(=O)NC1CCS(=O)(=O)C1)C1CCCCC1 (centres undefined) | -1.68% (inactive) | – |
| Cc1ccc(NC(=O)c2cc3cc(C)ccc3n2C)cc1 | -21.4% (inactive) | – |
| CCc1ccccc1NC(=O)CSc1nnc([C@@H](NC(=O)OC(C)(C)C)C(C)CC)o1 (some centres undefined) | -10% (inactive) | – |
| CCS(=O)(=O)N1CCCC(C(=O)NCc2ccc(C)cc2)C1 (centres undefined) | -1.29% (inactive) | – |
| COc1ccc([C@H]2CC(=O)C=C(c3ccc(C)cc3)C2)cc1 | -27.9% (inactive) | – |
| CCOc1ccc2nc(Nc3nc4ccc(NC(C)=O)cc4s3)sc2c1 | – | 10.3 µM (active) |
| CCC(C)(C(=O)NC1CCCCC1)N(C)C(=O)c1ccc2c(c1)OCO2 (centres undefined) | -9.92% (inactive) | – |
| CNCC(O)c1ccc(O)c(O)c1 (centres undefined) | -15.9% (inactive) | – |
| Cc1cc(F)ccc1N1CCC(N2CCN(C)C(CCO)C2)CC1 (centres undefined) | -12.5% (inactive) | – |
| CCOCCn1ccc2c(OCC(=O)NCc3ccc(C)cc3)cccc2c1=O | -13.9% (inactive) | – |
| Cc1ccc2nc(-c3ccncc3)cc(C(=O)Nc3ccc4c(c3)OCCO4)c2c1 | – | 10.3 µM (active) |
| Cc1cccc(C(=O)N2CCN(S(=O)(=O)N3CCCCC3)CC2)c1 | -33% (inactive) | – |
| N#Cc1ccccc1NC(=O)c1cccc(COc2ccc(Cl)cc2Cl)c1 | -7.54% (inactive) | – |
| COC(=O)c1ccc(COC(=O)CNC(=O)c2cccc(OC)c2)o1 | 17.8% (inactive) | – |
| N#C/C(=C(/O)COc1cccc2ccccc12)c1nc2ccccc2[nH]1 | -9.31% (inactive) | – |

— PubChem BioAssay AID686978 (National Center for Advancing Translational Sciences (NCATS), 2013)
